Inconclusive results are not listed. A number with no mark means an inactive call. Calls of active or inactive are those of the source. Calls follow the shape of the dose curve; as a rule, active = well fitted inhibition curve with a large enough effect; inconclusive = small, poorly fitted or top-dose-only effect; inactive = flat fitted curve, though single readings scatter.
tested on: HEK293; assay: Cytotoxic Profiling of Annotated Libraries Using Quantitative High-Throughput Screening (AID 1296008); details: Five cell lines viability, CellTiter-Glo ATP luminescence, 48-72 h; max response: active compounds read low; also: nearly all actives have a fitted effect of over 60% in size
Text: Cell-based phenotypic screening is a commonly used approach to discover biological pathways, novel drug targets, chemical probes and high-quality hit-to-lead molecules. Many hits identified from high-throughput screening campaign are ruled out through a series of follow-up potency, selectivity/specificity, and cytotoxicity assays. Prioritization of molecules with little or no cytotoxicity for a more in-depth downstream evaluation influence the future direction of projects, so cytotoxicity profiling of the screening libraries at early stage is essential for increasing the likelihood of candidate success. […] For the annotated library, we also examined the primary targets and mechanistic pathways regularly associated with cell death. To our knowledge, this is the first study to use high-throughput screening to profile large libraries for cytotoxicity assessment in both normal and cancer cell lines. In summary, the results generated here constitutes a valuable resource for the scientific community and provides insight on identifying cytotoxic compounds with particular mechanisms of action, and prioritizing compounds with suitable cytotoxicity profile for further evaluation.
A pintool (Kalypsys) was used to transfer 23 nL of compound solution to the 1536-well assay plates. After 48 or 72 hr incubation at 37 degree Celsius, 5% CO2 and 95% humidity, 2.5 uL of CellTiter-Glo (Promega) was dispensed into each well using a dispenser (Aspect Automation, St. Paul, MN) with solenoid valves (Lee Valves, Westbrook CT). Plates were left at room temperature for 10 min before imaging the ATP-coupled luminescence using a ViewLux microplate imager (PerkinElmer, Waltham, MA).
% is scaled to controls: 0 for no effect and ±100 for the full control effect; potency is read from the fitted curve at half-maximal effect.

| Compound | Potency | outcome | max response |
| --- | --- | --- | --- |
| COC(=O)N[C@@H](C)CNc1nccc(-c2cn(C(C)C)nc2-c2cc(Cl)cc(NS(C)(=O)=O)c2F)n1 | 11.6 µM (active) |  |  |
| CNC(=O)c1cc(Oc2ccc3nc(N[C@@H]4CCCC[C@H]4O)sc3c2)ccn1 | 16.4 µM (active) |  |  |
| CCCCOC(=O)NC(=O)C1c2ccccc2Oc2ccccc21 |  | inactive |  |
| CC1OC2OC(=O)C3(C)CC4=C(CO)C5=C(CC(=O)C4(C)C(C1=O)C23)C(C)(C)OC(=O)C5 (stereo not given) |  |  | -12.2% |
| C=C1C(=O)O[C@H](CCC)[C@H]1C(=O)O |  |  | -3.38% |
| COc1cccc(Nc2ncnn3ccc(CN4CC[C@@H](N)[C@H](O)C4)c23)c1 | 13 µM (active) |  |  |
| C[C@H]1Oc2cc(cnc2N)-c2c(nn(C)c2C#N)CN(C)C(=O)c2ccc(F)cc21 |  |  | -113% |
| O=C(C(c1ccccc1)c1ccccc1)N1CCN(CC(O)COc2cccc3ncccc23)CC1 (stereo not given) | 6.51 µM (active) |  |  |
| CC(C)CCC1(O)C(=O)C(C)(C)C(O[C@@H]2O[C@H](CO)[C@@H](O)[C@H](O)[C@H]2O)C(C)(C)C1O (stereo not given in full) |  |  | -13.9% |
| C=C1CCC[C@]2(C)CC[C@@H](C(=C)C(=O)O)[C@H](O)[C@@H]12 |  |  | -1.48% |
| CC(C)N(CCCCOCC(=O)NS(C)(=O)=O)c1cnc(-c2ccccc2)c(-c2ccccc2)n1 |  | inactive |  |
| CN[C@H](CC(C)C)C(=O)N[C@H]1C(=O)N[C@@H](CC(N)=O)C(=O)N[C@H]2C(=O)N[C@H]3C(=O)N[C@H](C(=O)N[C@H](C(=O)O)c4cc(O)cc(O)c4-c4cc3ccc4O)[C@H](O[C@H]3C[C@](C)(N)[C@@H](O)[C@H](C)O3)c3ccc(c(Cl)c3)Oc3cc2cc(c3O[C@@H]2O[C@H](CO)[C@@H](O)[C@H](O)[C@H]2O[C@H]2C[C@](C)(NCc3ccc(-c4ccc(Cl)cc4)cc3)[C@@H](O)[C@H](C)O2)Oc2ccc(cc2Cl)[C@H]1O |  |  | -5.83% |
| COc1cc(C)c(C(=O)O[C@H]2[C@@H](OC(C)=O)[C@H](n3ccc(=O)[nH]c3=O)O[C@@H]2CO)c(OC)c1 |  |  | -0.552% |
| COc1ccc(CNC(=O)c2sc3nc(C)cc(C)c3c2N)cc1 |  |  | -0.378% |
| CC(C)=CCC/C(C)=C/Cc1ccc(O)c(C2OC(=O)c3cc(C(=O)O)cc(O)c32)c1O (stereo not given) |  |  | 0.876% |
| CCc1cc(CN2CC(C(=O)O)C2)sc1-c1noc(-c2ccc(Oc3ccccc3)cc2)n1 |  |  | -73% |
| CC/C=C\[C@H](O)[C@H](O)C1=C(C)C(=O)[C@]2(O1)C(=O)N[C@@](OC)(C(=O)c1ccccc1)[C@@H]2O |  |  | -0.3% |
| CC1(C)CC[C@]2(C(=O)O)[C@H](O)C[C@]3(C)C(=CCC4[C@@]5(C)CC[C@H](O[C@@H]6O[C@H](CO[C@@H]7OC[C@H](O)[C@H](O)[C@H]7O[C@@H]7OC[C@@H](O)[C@H](O)[C@H]7O)[C@@H](O)[C@H](O)[C@H]6O[C@@H]6O[C@H](CO)[C@@H](O)[C@H](O)[C@H]6O)C(C)(C)C5CC[C@]43C)[C@@H]2C1 (stereo not given in full) |  |  | -1.49% |
| C=C1OC2CC(C(=O)O)C=CC2NC1=O (stereo not given) |  |  | 3.15% |
| O=C(NCC(O)CO)c1ccncc1Nc1ccc(I)cc1F (stereo not given) |  |  | -15.9% |

| Compound | Potency | outcome | max response |
| --- | --- | --- | --- |
| COc1ccc(-n2[nH]c(=O)c3[nH]c4cc(Cl)ccc4c(=O)c3c2=O)c(C)c1 |  | inactive |  |
| CN(C)C1CCN(C(=O)c2ccc(NC(=O)Nc3ccc(-c4nc(N5CCOCC5)nc(N5CCOCC5)n4)cc3)cc2)CC1 | 0.0517 µM (active) |  |  |
| Cc1ccc(NC(=O)c2ccc(CN3CC[C@H](N(C)C)C3)c(C(F)(F)F)c2)cc1Nc1nccc(-c2cncnc2)n1 | 5.63 µM (active) |  |  |
| COc1cc2c(NC3CCN(CC4CCCCC4)CC3)nc(N3CCCN(C(C)C)CC3)nc2cc1OCCCN1CCCCC1 | 3.26 µM (active) |  |  |
| C=C(C(=O)O)C1CCC2(C)CCCC(C)(O)C2C1 (stereo not given) |  |  | -4.4% |
| Nc1nc2c(c(=O)[nH]1)C[C@@H](CCc1ccc(C(=O)N[C@@H](CCC(=O)O)C(=O)O)cc1)CN2 | 0.206 µM (active) |  |  |
| CC(=O)N[C@@H](C(=O)O[C@H]1CCC(C)(C)[C@@H]2CCC3=C(COC3=O)[C@@]12C)C(C)C |  |  | 1.75% |
| CC1(O)CCCC2(C)C1CCC13CC(CO)C(CCC12)C3 (stereo not given) |  |  | -21.4% |
| CC(C)=CCC/C(C)=C/CC/C(C)=C/COC1OC(COC2OCC(OC3OCC(O)C(O)C3O)C(O)C2O)C(O)C(OC2OC(C)C(OC3OC(C)C(OC4OCC(OC5OC(C)C(O)C(O)C5O)C(O)C4O)C(O)C3O)C(O)C2O)C1O (stereo not given) |  |  | 4.79% |
| Cc1cc2c(c(=O)[nH]1)OC(C(O)CC(C)C)O2 (stereo not given) |  |  | -7.89% |
| COc1ccc(C2(O)c3ccccc3NC(=O)C2O)cc1 (stereo not given) |  |  | -5.12% |
| CCC1C(=O)N(C)c2cnc(Nc3ccc(C(=O)NC4CCC(N5CCN(CC6CC6)CC5)CC4)cc3OC)nc2N1C(C)C (stereo not given) | 0.0058 µM (active) |  |  |
| COc1cc2ncnc(N3CCC(Oc4cnc5ccccc5n4)C3)c2cc1OC (stereo not given) | 0.366 µM (active) |  |  |
| Cn1ncnc1COc1nn2c(-c3cc(F)ccc3F)nnc2cc1C(C)(C)C |  |  | 0.514% |
| C=CC1C(OC2OC(CO)C(O)C(O)C2O)OC=C(C(=O)OC)C1CC1CC(=O)CC(CCc2ccc(O)cc2)O1 (stereo not given) |  |  | -3.27% |
| O=C(Nc1ccn[nH]1)c1c(F)cccc1F |  |  | 4.81% |
| COC(=O)c1cc(OC)cc(OC)c1C(=O)c1c(OC)cc2c(c1O)C1CCCC(C)(O2)O1 (stereo not given) |  |  | -5.64% |
| C/C=C/C=C/C(=O)N1CC[C@]23c4ccccc4N[C@H]4N(C)c5cccc6c5[C@@]42CCN([C@H]6C2OC2(C)C)[C@H]13 (stereo not given in full) |  |  | -2.78% |
| O=[N+]([O-])c1cn2c(n1)OCC(OCc1ccc(OC(F)(F)F)cc1)C2 (stereo not given) |  |  | -14.5% |
| CC1(C)CC[C@]2(C(=O)O[C@@H]3O[C@H](CO[C@@H]4O[C@H](CO)[C@@H](O)[C@H](O)[C@H]4O[C@@H]4O[C@H](CO)[C@H](O)[C@H](O)[C@H]4O)[C@@H](O)[C@H](O[C@@H]4O[C@H](CO)[C@@H](O)[C@H](O)[C@H]4O)[C@H]3O)CC[C@]3(C)C(=CCC4[C@@]5(C)CC[C@H](O[C@@H]6OC[C@@H](O)[C@H](O)[C@H]6O)[C@@](C)(C(=O)O)C5CC[C@]43C)[C@@H]2C1 (stereo not given in full) |  |  | 2.33% |

Reference: PubChem BioAssay (NCATS)
